Reference: PubChem BioAssay AID1159580 (chemical genetic matrix, 2015)
“And” between values parts separate entries of the source, which are not always exact repeats. Equal values may be shown once. In all, about 5,500 compounds went through this assay and about 2,000 (36%) were called active. Roughly 18% stayed inconclusive and do not appear here. Rule as the data show it: active = normalized growth mostly below about 0.91 (no sharp cut-off); inconclusive = no clear call, values can overlap the other calls; inactive = mostly above about 0.92. The list shows a part of the results.

Test: chemical genetic growth profiling, strain panel (AID 1159580);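 also: tested at 20 µM; growth read once vehicle control cultures reached saturation at 30 °C; 1 = growth at the plate median or of vehicle wells; lower values mean less growth of the strain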
Conditions: S. cerevisiae deletion strains, growth OD

Measured: normalized growth

C=CCc1ccc(O)c(OC)c1
active: locus YBR231C, strain swc5, active compounds read low 0.907 | locus YDL192W, strain arf1, active compounds read low 0.896 | locus YEL061C, strain CIN8, active compounds read low 0.923 | locus YER155C, strain BEM2 (second series), active compounds read low 0.789 | locus YJL168C, strain set2, active compounds read low 0.929
inactive: locus YAL013W, strain DEP1, active compounds read low 0.971 | locus YAL021C, strain ccr4, active compounds read low 1.01 | locus YAL026C, strain drs2, active compounds read low 1 | locus YAL030W, strain snc1, active compounds read low 0.989 | locus YBL061C, strain skt5, active compounds read low 0.986 | locus YBR009C, strain hhf1, active compounds read low 1.02 | locus YBR021W, strain FUR4, active compounds read low 1.05 | locus YBR023C, strain chs3, active compounds read low 1 | locus YBR171W, strain sec66, active compounds read low 0.994 | locus YBR229C, strain ROT2, active compounds read low 0.94 | locus YBR279W, strain paf1, active compounds read low 0.997 | locus YCL011C, strain gbp2, active compounds read low 1.01 | locus YCL016C, strain dcc1, active compounds read low 1.01 | locus YCL029C, strain bik1, active compounds read low 0.949 | locus YCL061C, strain MRC1, active compounds read low 1.01 | locus YCL069W, strain vba3, active compounds read low 0.993 | locus YCR088W, strain abp1, active compounds read low 0.984 | locus YDL005C, strain med2, active compounds read low 1.01 | locus YDL035C, strain GPR1, active compounds read low 0.992 | locus YDL040C, strain nat1, active compounds read low 0.98 | locus YDL074C, strain BRE1, active compounds read low 0.967 | locus YDL101C, strain DUN1, active compounds read low 0.961 | locus YDL185W, strain tfp1, active compounds read low 0.975 | locus YDR001C, strain nth1, active compounds read low 0.982 | locus YDR069C, strain doa4, active compounds read low 1 | locus YDR101C, strain arx1, active compounds read low 0.947 | locus YDR137W, strain rgp1, active compounds read low 0.978 | locus YDR150W, strain NUM1, active compounds read low 0.938 | locus YDR159W, strain sac3, active compounds read low 0.949 | locus YDR162C, strain NBP2, active compounds read low 0.967 | locus YDR195W, strain ref2 0.925 | locus YDR297W, strain sur2, active compounds read low 0.988 | locus YDR318W, strain mcm21, active compounds read low 0.925 | locus YDR334W, strain swr1, active compounds read low 0.983 | locus YDR335W, strain msn5, active compounds read low 0.996 | locus YDR388W, active compounds read low 0.944 | locus YDR392W, strain spt3, active compounds read low 0.841 | locus YDR502C, strain sam2, active compounds read low 0.956 | locus YEL003W, strain gim4, active compounds read low 0.994 | locus YEL037C, strain rad23, active compounds read low 0.989 | locus YEL061C, strain CIN8 (second series), active compounds read low 0.992 | locus YER015W, strain faa2, active compounds read low 0.995 | locus YER016W, strain bim1, active compounds read low 0.994 | locus YER110C, active compounds read low 0.908 | locus YER111C, strain swi4, active compounds read low 0.996 | locus YER155C, strain BEM2, active compounds read low 0.93 | locus YER167W, strain BCK2, active compounds read low 0.911 | locus YFR010W, strain ubp6, active compounds read low 0.999 | locus YGL078C, strain dbp3, active compounds read low 0.984 | locus YGL086W, strain mad1, active compounds read low 0.942 | locus YGL167C, strain pmr1, active compounds read low 0.984 | locus YGL173C, strain kem1, active compounds read low 1 | locus YGL227W, strain vid30, active compounds read low 0.994 | locus YGL240W, strain doc1, active compounds read low 0.955 | locus YGL248W, strain PDE1, active compounds read low 0.937 | locus YGL253W, strain hxk2, active compounds read low 0.994 | locus YGR078C, strain PAC10, active compounds read low 0.929 | locus YGR135W, strain pre9, active compounds read low 0.926 | locus YGR252W, strain gcn5, active compounds read low 1.19 | locus YHR013C, strain ard1, active compounds read low 0.997 | locus YHR027C, strain rpn1, active compounds read low 1 | locus YHR030C, strain SLT2, active compounds read low 0.942 and 0.988 | locus YHR079C, strain IRE1 (second series), active compounds read low 0.927 | locus YHR079C, strain IRE1, active compounds read low 0.975 | locus YHR094C, strain hxt1, active compounds read low 0.939 | locus YHR129C, strain ARP1, active compounds read low 0.931 | locus YHR142W, strain chs7, active compounds read low 1.01 | locus YHR200W, strain rpn10, active compounds read low 0.937 | locus YIL066C, strain RNR3, active compounds read low 0.921 | locus YIL073C, strain SPO22, active compounds read low 0.947 | locus YIL125W, strain kgd1, active compounds read low 0.942 | locus YIR030C, strain dcg1, active compounds read low 0.929 | locus YJL092W, strain hpr5, active compounds read low 0.987 | locus YJL095W, strain BCK1 (second series), active compounds read low 0.992 | locus YJL095W, strain BCK1, active compounds read low 0.937 and 0.962 | locus YJL115W, strain asf1, active compounds read low 0.982 | locus YJL129C, strain trk1, active compounds read low 0.979 | locus YJL134W, strain LCB3, active compounds read low 0.937 | locus YJL154C, strain vps35, active compounds read low 0.996 | locus YJL164C, strain tpk1, active compounds read low 1.02 | locus YJL166W, strain qcr8, active compounds read low 1.03 | locus YJL187C, strain SWE1 (second series), active compounds read low 0.978
